Results as given in PubChem BioAssay (EPA / NIEHS).
Activity calls are given as the source filed them. The calls were made as follows: active = hit-call score of the fitted dose curve at least 0.9, where 1 is the maximum; inactive = score below 0.9.

How the values were obtained:
Conditions in all cases: mRNA level, 48 h; actives raise or lower the signal
[1] = read-out: growth arrest and DNA damage 45 (GADD45A), GADD45A (gene 1647); test: LTEA_HepaRG_GADD45A: Life Technologies and Expression Analysis (LTEA) Assay for growth arrest and DNA damage 45 (GADD45A) using HepaRG (AID 2283458)
In short: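 Differentiated HepaRG cells were exposed in duplicate for 48 h in serum-free induction medium to 8-point half-log concentrations up to 100 uM in 0.5% DMSO. GADD45A mRNA was measured by TaqMan qRT-PCR, normalized to ACTB, GAPDH and POLR2A, with bidirectional fitting versus DMSO.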

[2] = read-out: Forkhead box O3 (FOXO3), FOXO3 (gene 2309); test: LTEA_HepaRG_FOXO3: Life Technologies and Expression Analysis (LTEA) Assay for Forkhead box O3 (FOXO3) using HepaRG (AID 2283459)
In short: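 HepaRG, 48 h post-dose; 8 conc., half-log from 100 uM, 0.5% DMSO, duplicates; serum-free induction medium. Readout: FOXO3 mRNA, TaqMan qRT-PCR, housekeeping-normalized. Bidirectional curve fit vs DMSO baseline.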

[3] = read-out: ABC Transporter (ABCB1), ABCB1 (gene 5243); test: LTEA_HepaRG_ABCB1: Life Technologies and Expression Analysis (LTEA) Assay for ABC Transporter (ABCB1) using HepaRG (AID 2283460)
In short: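 Expression of ABCB1 was quantified by qRT-PCR against three housekeeping genes after human HepaRG cultures received test chemicals for 48 hours. Concentrations spanned eight half-log steps topping at 100 uM in 0.5% DMSO; gain or loss of signal was fitted relative to vehicle.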

[4] = read-out: growth arrest and DNA damage 45 (GADD45B), GADD45B (gene 4616); test: LTEA_HepaRG_GADD45B: Life Technologies and Expression Analysis (LTEA) Assay for growth arrest and DNA damage 45 (GADD45B) using HepaRG (AID 2283461)
In short: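 Transcript level quantified by Fluidigm TaqMan qRT-PCR with three housekeeping genes for normalization, analyzed for up- or down-regulation against 0.5% DMSO. HepaRG cultures dosed 48 h at eight half-log concentrations up to 100 uM, duplicates.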

[5] = read-out: ABC Transporter (ABCC3), ABCC3 (gene 8714); test: LTEA_HepaRG_ABCC3: Life Technologies and Expression Analysis (LTEA) Assay for ABC Transporter (ABCC3) using HepaRG (AID 2283462)
In short: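 Transcript level by TaqMan qRT-PCR, normalised to three housekeeping genes, fitted in both directions relative to vehicle. Chemicals tested in duplicate at eight half-log concentrations up to 100 uM for 48 h on HepaRG cells (0.5% DMSO).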

[6] = read-out: ABC Transporter (ABCB11), ABCB11 (gene 8647); test: LTEA_HepaRG_ABCB11: Life Technologies and Expression Analysis (LTEA) Assay for ABC Transporter (ABCB11) using HepaRG (AID 2283463)
In short: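 ABCB11 transcript levels are read by Fluidigm TaqMan qRT-PCR after 48 h chemical treatment of human HepaRG cells. Concentrations span 100 uM downward in half-log steps with 0.5% DMSO; gain or loss is fitted against DMSO controls.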

[7] = read-out: ABC Transporter (ABCC2), ABCC2 (gene 1244); test: LTEA_HepaRG_ABCC2: Life Technologies and Expression Analysis (LTEA) Assay for ABC Transporter (ABCC2) using HepaRG (AID 2283464)
In short: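 Endpoint is ABCC2 transcript level from qRT-PCR, normalized to three housekeeping genes and fitted bidirectionally relative to DMSO. Human HepaRG cells received test chemical for 48 h at up to 100 uM (8 points, half-log steps, 0.5% DMSO), duplicate wells.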

[8] = read-out: Broad substrate specificity ATP-binding cassette transporter ABCG2 (Homo sapiens) (UniProt Q9UNQ0); test: LTEA_HepaRG_ABCG2: Life Technologies and Expression Analysis (LTEA) Assay for ABC Transporter (ABCG2) using HepaRG (AID 2283465)
In short: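 Read-out is ABCG2 mRNA induction or loss quantified by qRT-PCR after 48 h chemical treatment of human HepaRG cells, normalized to three housekeeping genes. Concentrations reached 100 uM top in half-log steps; fitting was bidirectional against 0.5% DMSO.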

[9] = read-out: ATP-citrate lyase (ACLY), ACLY (gene 47); test: LTEA_HepaRG_ACLY: Life Technologies and Expression Analysis (LTEA) Assay for ATP-citrate lyase (ACLY) using HepaRG (AID 2283466)
In short: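 HepaRG, 48 h exposure, 8-pt half-log dilutions (top 100 uM), 0.5% DMSO. Readout: ACLY mRNA, TaqMan qRT-PCR, housekeeping-normalized (ACTB/GAPDH/POLR2A). Bidirectional curve fit vs DMSO.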

[10] = read-out: Peroxisomal acyl-coenzyme A oxidase 1 (ACOX1) gene, ACOX1 (gene 51); test: LTEA_HepaRG_ACOX1: Life Technologies and Expression Analysis (LTEA) Assay for Peroxisomal acyl-coenzyme A oxidase 1 (ACOX1) gene using HepaRG (AID 2283467)
In short: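 Measured by qRT-PCR against three housekeeping genes: ACOX1 transcript change in human HepaRG cells after 48 h dosing. Concentrations ran up to 100 uM in half-log steps. Curves were fitted bidirectionally relative to 0.5% DMSO.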

[11] = read-out: Alkaline Phosphatase, Placental (ALPP) gene, ALPP (gene 250); test: LTEA_HepaRG_ALPP: Life Technologies and Expression Analysis (LTEA) Assay for Alkaline Phosphatase, Placental (ALPP) gene using HepaRG (AID 2283468)
In short: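 ALPP transcript level, measured by qRT-PCR and normalized to three housekeeping genes (ACTB, GAPDH, POLR2A), after 48 h dosing of differentiated HepaRG in serum-free induction medium. Top concentration 100 uM with half-log dilutions (8 points, 0.5% DMSO, duplicates); bidirectional fitting relative to DMSO.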

[12] = read-out: Bcl-2 (BAD) gene, BAD (gene 572); test: LTEA_HepaRG_BAD: Life Technologies and Expression Analysis (LTEA) Assay for Bcl-2 (BAD) gene using HepaRG (AID 2283469)
In short: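 BAD transcript change, measured by qRT-PCR against three housekeeping genes and fitted in both directions relative to 0.5% DMSO, after 48 h chemical treatment of human HepaRG liver cells at concentrations up to 100 uM.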

[13] = read-out: Bcl-2 (BAX) gene, BAX (gene 581); test: LTEA_HepaRG_BAX: Life Technologies and Expression Analysis (LTEA) Assay for Bcl-2 (BAX) gene using HepaRG (AID 2283470)
In short: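 Differentiated human HepaRG cells, plated 48 h then switched to serum-free induction medium, were exposed 48 h to 8 half-log concentrations up to 100 uM in 0.5% DMSO; BAX mRNA measured by qRT-PCR, normalized to ACTB, GAPDH, POLR2A.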

[14] = read-out: adenosine kinase (ADK) gene, ADK (gene 132); test: LTEA_HepaRG_ADK: Life Technologies and Expression Analysis (LTEA) Assay for adenosine kinase (ADK) gene using HepaRG (AID 2283471)
In short: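 ADK expression quantified by qRT-PCR, normalised to three housekeeping genes, after 48 h exposure of HepaRG cells to eight concentrations (top 100 uM, half-log steps, duplicate, 0.5% DMSO). Up- or down-regulation fitted relative to vehicle.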

[15] = read-out: Alpha-fetoprotein (AFP) gene, AFP (gene 174); test: LTEA_HepaRG_AFP: Life Technologies and Expression Analysis (LTEA) Assay for Alpha-fetoprotein (AFP) gene using HepaRG (AID 2283472)
In short: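 Human HepaRG cells plated 48 h, then switched to serum-free induction medium and exposed in duplicate for 48 h to 8-point half-log series from 100 uM in 0.5% DMSO. AFP mRNA by qRT-PCR, normalized to ACTB, GAPDH, POLR2A; bidirectional fit versus DMSO.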

BCL2L11 (gene 10018) = test: LTEA_HepaRG_BCL2L11: Life Technologies and Expression Analysis (LTEA) Assay for Bcl-2 (BCL2L11) gene using HepaRG (AID 2283473)
In short: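 BCL2L11 transcript levels are measured by Fluidigm qRT-PCR, normalized to three housekeeping genes. HepaRG cultures were plated 48 h, then treated 48 h with test chemical (top 100 uM, half-log, 0.5% DMSO vehicle); curves were fitted bidirectionally against DMSO.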

[16] = read-out: Apolipoprotein A-V (APOA5) gene, APOA5 (gene 116519); test: LTEA_HepaRG_APOA5: Life Technologies and Expression Analysis (LTEA) Assay for Apolipoprotein A-V (APOA5) gene using HepaRG (AID 2283474)
In short: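 APOA5 transcript levels were quantified by qRT-PCR, normalized to three housekeeping genes, after 48 h chemical treatment of HepaRG cells (8 points, 100 uM maximum, half-log steps, 0.5% DMSO). Curves fitted in both directions against vehicle.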

[17] = read-out: Apoptosis regulator Bcl-2 (Homo sapiens) (UniProt P10415); test: LTEA_HepaRG_BCL2: Life Technologies and Expression Analysis (LTEA) Assay for Bcl-2 gene using HepaRG (AID 2283475)
In short: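 Differentiated HepaRG cells in serum-free induction medium were exposed for 48 h to eight half-log concentrations up to 100 uM in 0.5% DMSO, in duplicate. BCL2 mRNA was quantified by TaqMan qRT-PCR normalised to ACTB, GAPDH and POLR2A, with bidirectional fitting versus DMSO.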

[18] = read-out: Bcl-2 (BID) gene, BID (gene 637); test: LTEA_HepaRG_BID: Life Technologies and Expression Analysis (LTEA) Assay for Bcl-2 (BID) gene using HepaRG (AID 2283476)
In short: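 Differentiated HepaRG cells in serum-free induction medium were exposed in duplicate for 48 h to eight half-log concentrations up to 100 uM in 0.5% DMSO. BID mRNA was quantified by qRT-PCR, normalized to ACTB, GAPDH and POLR2A.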

Caspase-3 (Homo sapiens) = Caspase-3 (Homo sapiens) (UniProt P42574); test: LTEA_HepaRG_CASP3: Life Technologies and Expression Analysis (LTEA) Assay for cysteine-aspartic acid protease (CASP3) using HepaRG (AID 2283477)
Chain of Caspase-3 (Homo sapiens) (P42574 whole entry, looked up): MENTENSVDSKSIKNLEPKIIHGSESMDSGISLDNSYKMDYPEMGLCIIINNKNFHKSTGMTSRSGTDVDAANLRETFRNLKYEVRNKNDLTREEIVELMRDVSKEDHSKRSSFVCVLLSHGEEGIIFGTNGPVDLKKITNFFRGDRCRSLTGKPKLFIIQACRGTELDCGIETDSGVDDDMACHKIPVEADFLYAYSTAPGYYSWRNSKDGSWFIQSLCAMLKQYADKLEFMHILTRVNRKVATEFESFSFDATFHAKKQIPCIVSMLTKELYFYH
In short: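 Expression of CASP3 was quantified by TaqMan qRT-PCR against three housekeeping genes (ACTB, GAPDH, POLR2A), bidirectionally versus 0.5% DMSO. HepaRG cultures received compounds in duplicate, top 100 uM with half-log steps, for 48 h in serum-free induction medium.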

Measured: AC50

Chain of Broad substrate specificity ATP-binding cassette transporter ABCG2 (Homo sapiens) (Q9UNQ0 whole entry, looked up): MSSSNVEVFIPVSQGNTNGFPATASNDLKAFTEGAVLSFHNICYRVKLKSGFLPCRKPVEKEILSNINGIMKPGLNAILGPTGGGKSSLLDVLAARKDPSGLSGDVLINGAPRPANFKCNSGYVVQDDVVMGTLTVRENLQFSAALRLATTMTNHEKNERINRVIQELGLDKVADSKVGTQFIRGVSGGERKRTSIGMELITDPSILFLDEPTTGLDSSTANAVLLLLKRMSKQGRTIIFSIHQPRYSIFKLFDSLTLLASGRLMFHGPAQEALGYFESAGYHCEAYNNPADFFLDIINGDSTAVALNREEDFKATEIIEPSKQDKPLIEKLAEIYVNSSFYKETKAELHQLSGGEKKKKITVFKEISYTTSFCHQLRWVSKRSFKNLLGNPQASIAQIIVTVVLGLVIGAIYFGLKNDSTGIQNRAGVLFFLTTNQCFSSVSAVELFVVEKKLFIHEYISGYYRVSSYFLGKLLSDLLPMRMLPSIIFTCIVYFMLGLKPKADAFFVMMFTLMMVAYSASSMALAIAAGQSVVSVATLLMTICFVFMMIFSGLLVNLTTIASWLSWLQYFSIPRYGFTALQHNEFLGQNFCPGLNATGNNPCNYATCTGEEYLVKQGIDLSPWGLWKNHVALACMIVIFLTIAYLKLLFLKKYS
Chain of Apoptosis regulator Bcl-2 (Homo sapiens) (P10415 whole entry, looked up): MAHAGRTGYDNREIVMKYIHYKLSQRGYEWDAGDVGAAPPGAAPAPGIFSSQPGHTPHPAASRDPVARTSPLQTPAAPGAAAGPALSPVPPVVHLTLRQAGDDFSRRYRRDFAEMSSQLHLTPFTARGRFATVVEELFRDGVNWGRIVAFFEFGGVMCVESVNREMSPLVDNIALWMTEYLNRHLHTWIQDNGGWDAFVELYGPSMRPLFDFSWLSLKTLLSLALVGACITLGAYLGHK

Nc1nc(Cl)nc2c1ncn2[C@H]1C[C@H](O)[C@@H](CO)O1
active: [1] 263 nM | [2] 2180 nM | [3] 1390 nM | [4] 447 nM | [5] 987 nM | [6] 593 nM | [7] 1120 nM | [10] 4130 nM | [13] 415 nM | [14] 1050 nM | [15] 1720 nM | [16] 1120 nM
inactive: [8] | [9] | [11] | [12] | BCL2L11 (gene 10018) | [17] | [18] | Caspase-3 (Homo sapiens)

NC(=Nc1ccccc1)Nc1ccccc1
active: [15] 70900 nM
not listed: [16] | [17]
inactive: all other assays above

O=C1c2c(O)cccc2Cc2cccc(O)c21
inactive: all assays above

NC=O
not listed: [16]
inactive: all other assays above

COC(=O)CCCC(=O)OC
active: [5] 263 nM
inactive: all other assays above

Cc1cc(SC2=C(O)C[C@@](CCc3ccc(N)cc3)(C(C)C)OC2=O)c(C(C)(C)C)cc1CO
active: [3] 2440 nM | [6] 50000 nM | [7] 2160 nM
not listed: [17]
inactive: all other assays above
